# From PubChem BioAssay
# Sampled rows, rich in hits. Any-hit rate of the full collection: about 5.7%.
# MPTP inh: inhibitors of mitochondrial permeability transition pore; isolated mouse mitochondria, Ca2+ swelling absorbance, 30 min; actives 1.4% (n = 360,000); inhibition, % at 10 µM;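 active = inhibition of 50% or more, scaled per plate between neutral and stimulator controls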;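 note: 0% = DMSO wells given calcium and 100% = 1 mM EGTA wells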
# rCAG RNA binder: r(CAG) repeat RNA binding; TO-PRO-1 dye displacement fluorescence; actives 1.3% (n = 370,000); inhibition, % at 3 µM;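 active = inhibition above the plate cutoff, the mean of all test compounds on that plate plus 3 SD, cut at about 35% in these data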;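 note: 0% = DMSO alone and 100% = 100 µM mitoxantrone as full dye displacement; higher means more dye released from RNA so lower well fluorescence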
# FAS TE block: blocks the thioesterase domain of human fatty acid synthase | P49327 | recombinant FAS-TE, OMFH fluorogenic substrate, fluorescence endpoint | inhibition, % at 15 µM | actives 0.67% (n = 360,000) | AID 602261;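 active = compounds whose normalised, plate-corrected inhibition of enzyme fluorescence in the single-dose primary screen is 50% or more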;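 note: 0% = DMSO with enzyme and 100% = substrate without enzyme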
# Myeloid diff 2: myeloid differentiation induction; ER-HoxA9 myeloid progenitors, lysozyme-GFP differentiation, flow cytometry; actives 1% (n = 360,000); AID 624256; calls only at 10 µM;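 active = normalized GFP-positive differentiation at or above the plate's own cutoff, the solvent-only control mean plus 3 SD; inconclusive = no clear call, values can overlap the other calls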;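 note: cells exposed to compound for four days before flow analysis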
# NR3A LBD binder: NR3A (human) ligand-binding domain modulation | NR3A LBD differential scanning fluorimetry, Tm shift; 0% = protein alone, 100% = glycine-bound protein | Tm shift relative to glycine control, % at 25 µM | actives 2.5% (n = 340,000) | AID 1259313;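 active = melting temperature shift of at least 10% of the positive control shift, at one fixed dose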
# * = called active by the depositor; i = inactive; ? = inconclusive; . = no result given; + = active, no number.
SMILES,MPTP inh,rCAG RNA binder,FAS TE block,Myeloid diff 2,NR3A LBD binder
Cc1ccc(OC(C)C(=O)Nc2ccc(S(=O)(=O)Nc3cc(C)on3)cc2)cc1 (stereo not given),-1,13,-7,i,16*
CC(C)C[C@H](N)c1nnc(SCC(=O)Nc2ccc(Br)cc2)o1,-2,-1,-4,i,2
COC(C(=O)NNS(=O)(=O)c1ccc([N+](=O)[O-])cc1)c1ccccc1 (stereo not given),-1,2,-1,i,-2
COc1ccc(CNc2cc(C)ccn2)cc1,0,11,-2,i,10*
CC(C)(C)c1ccc(S(=O)(=O)N2CCCC(C(=O)NCc3cccs3)C2)cc1 (stereo not given),.,0,.,.,.
CCOC(=O)[C@@H]1[C@H]2COc3ccccc3[C@H]2N2C(=O)N(c3ccc(Br)cc3)C(=O)[C@]12C,0,-2,16,i,-1
C=CCN1CC(=O)N2Cc3[nH]c4ccccc4c3C[C@H]2C1=O,0,-1,-4,+,-1
O=C(Nc1ccc(Cl)cc1)/C(=C/c1cccc(O)c1)c1nc2ccccc2s1,5,15,10,.,26*
COc1ccc(Oc2c(OC)cc(NCc3ccc(CN)cc3)c3ncccc23)cc1,2,22,-16,+,.
O=C(NCCCCC(NC(=O)c1ccccc1)C(=O)O)OCc1ccccc1 (stereo not given),.,7,.,.,.
COc1cc(C(=O)Oc2c(CN3CCOCC3)cc(Cl)c3cccnc23)cc(OC)c1OC,-6,.,8,+,-2
Cc1c(Cl)cccc1NC(=O)CC1Sc2ccccc2NC1=O (stereo not given),1,-1,0,i,10*
C[C@H](CO)N1C[C@H](C)[C@@H](CN(C)Cc2cccc3c2OCCCO3)OCc2cnnn2CCCC1=O,-2,0,-7,i,.
CC(C)(C)c1ccc(S(=O)(=O)N2CCC(C(=O)NCC3COCCO3)CC2)cc1 (stereo not given),.,1,.,.,.
CCCCOCC1CN(CCCC)S(=O)(=O)c2c(cccc2Sc2ccc(OC)c(OC)c2)O1 (stereo not given),.,7,.,.,.
O=C(Nc1ccc(-c2noc(COc3ccccc3Cl)n2)cc1)c1ccco1,0,5,20,+,13*
COc1ccc(-c2cc(=O)oc3cc(OC(C)C(=O)O)ccc23)cc1 (stereo not given),4,12,-6,i,0
Cc1cc(/C=N\NC(=O)CC(=O)NC2CCCCC2)c(C)n1-c1ccc(Cl)c(Cl)c1,2,2,20,+,-3
COc1cc(/C=N/n2cnnc2)ccc1OC(=O)c1ccco1,2,-2,-2,i,-2
COC(=O)CCCCC(=O)C1C(=O)CC(C)(C)C(C(=O)OC)C1=O (stereo not given),-1,0,-8,i,12*
CC(=O)N1CCN(C(=O)COC(=O)CNC(=O)c2ccc(C)cc2)CC1,-1,1,-3,i,0
Oc1ccc(Br)cc1-c1ccn[nH]1,3,5,-138,i,-7
COC(=O)[C@]1(CC(C)C)N[C@H](c2ccc(-c3ccc(Cl)c(Cl)c3)cc2)[C@@H]2C(=O)N(C)C(=O)[C@@H]21,1,1,61*,i,-2
CCOC1=C2[C@H](c3ccc(C)cc3)N(S(=O)(=O)c3ccc(C)cc3)C[C@H]2n2c(=O)n(-c3ccccc3)c(=O)n2C1,1,-1,26,i,.
CSCCC(NC(=O)c1ccc(Cl)cc1)C(=O)OCC(C)=O (stereo not given),0,1,-3,i,0
SMILES,MPTP inh,rCAG RNA binder,FAS TE block,Myeloid diff 2,NR3A LBD binder
CC(=O)c1cccc(NC(=O)C2Cc3c(-c4cccc(C(C)=O)c4)ccnc3O2)c1 (stereo not given),3,2,5,i,.
O=C(Nc1ccccc1)Nc1cccc2cccnc12,5,8,12,i,13*
CCOC(=O)[C@]12CCCCC/C=C\1N(Cc1ccc(OC)cc1)C(=O)[C@H]2CC(=O)NCCCCc1ccccc1,.,3,.,.,.
CC(C)[C@H](NC(=O)c1ccccc1)C(=O)OCC(=O)Nc1ncc(Cl)cc1Cl,1,-1,-2,i,-1
CN1CCN(c2ccc(NS(=O)(=O)c3ccc(Cl)cc3)cn2)CC1,0,-5,-2,+,-3
COc1cc(OC)cc(-c2c(Sc3ccccc3)c3cc(-c4ccc(OC)c(F)c4)ccc3n2C)c1,0,5,19,i,.
COc1ccc(/C(C)=N/NC(=S)NCCc2ccccc2)c(O)c1,7,12,23,i,23*
COc1cc(CNc2ccc(N3CCCC3)cc2)ccc1OCc1ccccc1F,2,.,12,+,-1
CC(C)[C@H](NC(=O)c1ccco1)C(=O)N1CCC[C@H]1C(=O)NCc1ccccc1,.,2,.,.,.
CCOc1cc(S(=O)(=O)Nc2cc(C)cc(C)c2)ccc1Cl,3,13,24,i,11*
Cc1ccc(N(CC(=O)N2CCCCCC2)S(C)(=O)=O)cc1Cl,0,-6,-1,i,1
COc1ccccc1N1C(C)=CC(=C(C#N)c2nc3ccccc3s2)C=C1C,0,6,39,+,1
O=C(O)c1cccc2[nH]c(C(F)(F)F)nc12,-7,3,-5,i,1
C[C@H](CO)N1C[C@H](C)[C@@H](CN(C)C(=O)NC2CCCCC2)Oc2c(NC(=O)Nc3ccc(C(F)(F)F)cc3)cccc2C1=O,1,0,85*,i,11*
CCCCCCCCN1C(=O)N2Cc3ccc(C)cc3C2CS1(=O)=O (stereo not given),.,-1,.,.,.
COC(=O)c1ccc2nc(-c3ccco3)c(Cc3ccsc3)n2c1,.,26,.,.,.
CCC(=O)N1Cc2cc(C(=O)Nc3nccs3)nc(-c3cccc(-c4ccccc4OC)c3)c2[C@@H]1CCO,0,10,13,i,.
CCCCN1CC[C@H](C)Oc2cc(Br)ccc2S1(=O)=O,.,1,.,.,.
FC(F)Oc1ccc(NC(=S)Nc2ccc3cn[nH]c3c2)cc1,21,3,-21,i,17*
CC(=O)c1ccc(NC(=O)/C=C/c2ccc(C)cc2)cc1,9,1,-2,i,20*
CN(C(=O)C1CCCO1)C1CCS(=O)(=O)C1 (stereo not given),-3,2,-9,i,14*
Cc1cccc(-c2cc(C(=O)Nc3sc(C)c(C)c3C(N)=O)c3ccccc3n2)c1,-1,11,25,i,15*
Cc1ccc(/C=C/C(=O)Nc2ccc(S(=O)(=O)Nc3onc(C)c3C)cc2)cc1,2,68*,-4,i,-1
Cc1ccccc1CSCCNC(=O)c1ccccc1,2,-3,0,i,-11
Nc1nc(-c2ccco2)nn1C(=O)c1ccc([N+](=O)[O-])cc1,-1,0,14,i,0
COc1ccc(NC(=O)Nc2nc3c(s2)CCCC3)cc1,12,29,3,i,22*
O=C(CNc1nnnn1-c1ccccc1)N1CCCC1,.,-1,.,.,.
Cc1ccc(N2CC(C(=O)Nc3nnc(SCCN4CCOCC4)s3)CC2=O)cc1 (stereo not given),0,-5,-3,i,-1
